These results are taken from PubChem BioAssay AID588727 (Southern Research Specialized Biocontainment Screening …, 2011).

Structures are written as SMILES. Among all 350,000 compounds or so, about 450 (0.13%) were called active. The rule behind the calls is not given here. Not all results are given here. Measured potencies and affinities stand elsewhere. Where a SMILES comes first, the peptide text is derived from it. [ ]: non-standard residue; d: D form.

The nature of the assay: inhibitors of VEEV TC-83 cytopathic effect, confirmation, Vero cells (AID 588727). The settings on record: VEEV TC-83 cytopathic effect inhibition, at 20 µM.
Where [1] appears, read: stronger effect = higher value unless noted.
[2] abbreviates: measured here: 10K pilot screen inhibition, stronger effect = higher value.

Turning to `CC1CC(C)CN(CCCNC(=O)CN2C(=O)c3cccnc3Oc3ccccc32)C1` (stereo not drawn), under setting [1], the inhibition result is “inactive”.

For the compound `O=C(CCC(=O)OCC(=O)c1ccc([N+](=O)[O-])cc1)Nc1ccccc1Cl`, under setting [1], the inhibition entry is “inactive”.

`CCOc1ccc(CN2CCN(Cc3cn(CC)nc3C)CC2CCO)cc1` (stereo not drawn): the inhibition result under setting [1] was “inactive”.

Take `CCOC(=O)c1sc2nc(C)nc(Nc3ccc(OC)cc3)c2c1C`: under setting [1], the inhibition was 3.17% (inactive).

Regarding `COc1ccc(C(=O)Nc2ccccc2C(=O)N2CCCCCC2)cc1OC`, the inhibition under setting [1] was 5.61% (inactive).

Turning to `CN1CCN(CCC(=O)Nc2ccc(C3CCCC3)cc2)CC1`, the inhibition under setting [1] is 4.6% (inactive).

Take `O=C(Nc1ccc(N2CCN(C(=O)c3ccco3)CC2)cc1)c1cccnc1Cl`: the inhibition is, setting by setting: (stronger effect = higher value) 0.8% (inactive); under setting [2], 1.86%.

On to `COc1ccc(C)cc1NC(=O)C1CCN(C(=O)Cc2ccccc2)CC1`, for which the inhibition under setting [1] was 0.59% (inactive).

With `Cc1cccc(C)c1OCC(=O)NNC(=S)NC(=O)C1CC1`, under setting [1], the inhibition was 9.29% (inactive).

Turning to `COc1ccc(C(=O)NC(=S)NNC(=O)COc2ccccc2)cc1`, the inhibition under setting [1] is 1.92% (inactive).

Regarding `Cc1cccc(C(=O)NC(=S)NNC(=O)COc2c(C)cccc2C)c1`, the inhibition under setting [1] was 1.29% (inactive).

On to `COc1ccc(C(=O)NNC(=S)NC(=O)c2ccc(OC)cc2)cc1`, for which the inhibition under setting [1] was 2.82% (inactive).

As for `O=C(COc1ccccc1)NNC(=S)NC(=O)c1ccccc1`, the inhibition under setting [1] is 52.2% (inactive).

For the compound `COc1ccccc1C(=O)NC(=S)NNC(=O)c1sc2ccccc2c1Cl`, under setting [1], the inhibition is 0.8% (inactive).

As for `COc1ccc(C(=O)NC(=S)NNC(=O)c2ccc(C)cc2)cc1`, the inhibition under setting [1] is 50.1% (inactive).

Take `COc1ccccc1C(=O)NNC(=S)NC(=O)c1sc2ccccc2c1Cl`: the inhibition under setting [1] was 4.48% (inactive).

Consider `CCCc1nnc(NC(=O)CNc2ccc(F)cc2)s1`, for which the inhibition under setting [1] is 1.71% (inactive).

`CN(C)c1ccc(CNC(=O)c2cc(S(=O)(=O)N3CCCC3)cn2C)cc1`: the inhibition is 0.58% (inactive) (stronger effect = higher value) and 0.765% under setting [2].

Take `Cc1ccc(C)c(S(=O)(=O)N/N=C/c2ccc(N3CCOCC3)cc2)c1`: under setting [1], the inhibition was 13% (inactive).

As for `COc1ccc(-c2nnc(SCc3cccc(C)c3)n2N)cc1`, the inhibition under setting [1] was 1.8% (inactive).

On to `O=c1n(Cc2ccccc2Cl)nc2n1-c1ccccc1SC2`, for which the inhibition under setting [1] is 1.6% (inactive).

Regarding `CN1CCN(NC(=O)c2cn(-c3ccccc3)nc2-c2cccc(Br)c2)CC1`, under setting [1], the inhibition was 4.96% (inactive).

In the case of `COc1ccc(C(=O)NC(=S)NCCc2ccccc2)cc1`, under setting [1], the inhibition result was “inactive”.

Regarding `COc1ccc(C(=O)NNC(=S)NC(=O)c2ccco2)cc1`, the inhibition under setting [1] was 3.21% (inactive).

Consider `O=C(CCc1ccccc1)NNC(=S)NC(=O)c1ccccc1`, for which the inhibition under setting [1] was 8.58% (inactive).

With `O=C(NC(=S)NNC(=O)c1cc2ccccc2cc1O)c1ccco1`, under setting [1], the inhibition was 35.8% (inactive).

In the case of `CC1CCN(c2ccc(C(=O)OCC(=O)NCCN3C(=O)CSC3=O)cc2[N+](=O)[O-])CC1`, the inhibition under setting [1] was 2.94% (inactive).

Take `Nc1nc(=O)n(C2CCCO2)cc1Br` (stereo not drawn): under setting [1], the inhibition result is “inactive”.

Regarding `CCCCn1nnnc1SCC(=O)NCc1ccco1`, under setting [1], the inhibition is 0.76% (inactive).

In the case of `CCOc1ccc(CCNC(=O)CCc2nnc3ccc(N4CCOCC4)nn23)cc1OCC`, the inhibition under setting [1] was 0.04% (inactive).

In the case of `CCN(CC(=O)Nc1ccc(NC(C)=O)cc1)C(=O)C12CC3CC(CC(Cl)(C3)C1)C2`, the inhibition result under setting [1] was “inactive”.

For the compound `Cn1cc(C(=O)Nc2ccc(Cl)c(Cl)c2)cn1`, the inhibition under setting [1] is 0.63% (inactive).

On to `O=C(NC(Cc1c[nH]c2ccccc12)C(=O)O)c1cccs1` (stereo not drawn), for which the inhibition under setting [1] is 0.43% (inactive).

Take `O=C(Nc1ccc(F)c([N+](=O)[O-])c1)c1cccs1`: the inhibition under setting [1] is 0.78% (inactive).

`O=C(NC(Cc1c[nH]c2ccccc12)C(=O)Nc1ccc(OC(F)(F)F)cc1)c1cccs1` (stereo not drawn): the inhibition under setting [1] was 11.9% (inactive).

For `O=C(NC(Cc1c[nH]c2ccccc12)C(=O)N/N=C/c1ccc(Cl)cc1)c1cccs1` (stereo not drawn), the inhibition under setting [1] was 6% (inactive).

With `Cc1cc(C)nc(N2C(=O)CC(C(=O)O)NC2=NCCc2c[nH]c3ccccc23)n1` (stereo not drawn), under setting [1], the inhibition entry was “inactive”.

Consider `COc1ccc(/C=N/NC(=O)c2c(-c3ccccc3)noc2C)cc1`, for which the inhibition under setting [1] was 1.23% (inactive).

Consider `COc1cc2nc(N(CCCN(C)C)C(=O)c3ccc(S(=O)(=O)N4CCc5ccccc54)cc3)sc2cc1OC`, for which the inhibition under setting [1] was 5.52% (inactive).

As for `CN(C)CCCN(C(=O)c1ccc(S(=O)(=O)N2CCc3ccccc32)cc1)c1nc2c(Cl)cccc2s1`, under setting [1], the inhibition was 12.6% (inactive).

Turning to `O=C(NC1CONC1=O)OCC(Cl)(Cl)Cl` (stereo not drawn), the inhibition result under setting [1] was “inactive”.

On to `CCc1nnc(NC(=O)C2CC(=O)N(Cc3ccco3)C2)s1` (stereo not drawn), for which, under setting [1], the inhibition was 2.16% (inactive).

`Cc1cc(C)c[n+](CC(=O)c2ccc(C)c([N+](=O)[O-])c2)c1`: the inhibition under setting [1] was 0.1% (inactive).

As for `Cc1cccc[n+]1CC(=O)c1ccc([N+](=O)[O-])cc1`, the inhibition result under setting [1] was “inactive”.

Regarding `S=C(N/N=C/c1ccc2ncccc2c1)Nc1ccccc1`, under setting [1], the inhibition is 9.82% (inactive).

Regarding `COc1ccccc1C(=O)Nc1ccc2c(c1)CCCN2C(=O)c1cccs1`, the inhibition under setting [1] was 4.26% (inactive).

As to `O=C(Nc1ccc2c(c1)CCCN2C(=O)c1cccs1)c1ccccc1`, the inhibition under setting [1] was 6.53% (inactive).

`CCn1nnnc1SCC(=O)N1CCOCC1`: the inhibition under setting [1] is 0.74% (inactive).

With `COc1ccc(N2CC(C(=O)N/N=C/c3cc([N+](=O)[O-])ccc3O)CC2=O)cc1` (stereo not drawn), under setting [1], the inhibition is 2.03% (inactive).

`CC[C@H](C)[C@@H]1NC(=O)[C@H]([C@@H](C)CC)NC(=O)[C@@H](CC(C)C)NC(=O)[C@H](Cc2ccccc2)NC(=O)[C@H](Cc2ccccc2)NC(=O)[C@@H]2CCCN2C(=O)[C@@H]2CCCN2C(=O)[C@H](C(C)C)NC(=O)[C@H](CC(C)C)NC1=O` (cyclo(FF[dL]IILVPP)): under setting [1], the inhibition entry is “inactive”.

On to `CCC(C)[C@@H]1NC(=O)N(CCCN2CCCC2=O)C1=O` (stereo partly drawn), for which the inhibition under setting [1] is 2.56% (inactive).
